Values joined by “and” are separate entries in the source; they are usually repeats but may differ in a detail not shown here. Identical values can stand only once. Inconclusive results are not listed. Entries that show only a call come without a potency. Active and inactive are the calls of the source. Calls come from the whole dose curve; as a rule, active = well fitted curve in the direction sought with a large enough effect; inconclusive = small, poorly fitted or top-dose-only effect, or another doubt; inactive = no such curve, though single readings can be large; an effect the other way counts as inactive or inconclusive.
Columns and labels:
[1] = biological target: N-terminal Xaa-Pro-Lys N-methyltransferase 1 (Homo sapiens) (UniProt Q9BV86); experiment: qHTS Assay for Inhibitors of N-terminal methyltransferase 1 (NTMT1): LOPAC validation of the NTMT1 SAHH-coupled ThioGlo3 Assay (AID 1347143);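 note: SAH from peptide methylation measured as thiol fluorescence via SAHH coupling and ThioGlo3; nearly all actives have a fitted effect of over 70% in size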; note: potency is the fitted concentration of half-maximal effect
Sequence of N-terminal Xaa-Pro-Lys N-methyltransferase 1 (Homo sapiens) (Q9BV86 whole entry, looked up): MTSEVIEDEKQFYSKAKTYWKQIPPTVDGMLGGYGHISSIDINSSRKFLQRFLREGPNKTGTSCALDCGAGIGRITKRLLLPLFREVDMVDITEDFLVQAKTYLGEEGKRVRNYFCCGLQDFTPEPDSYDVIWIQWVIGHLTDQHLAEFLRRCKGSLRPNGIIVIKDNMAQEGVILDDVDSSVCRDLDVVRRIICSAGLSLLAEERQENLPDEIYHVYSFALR
Procedure, shortened: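 In this qHTS pilot against the LOPAC set, 125nM NTMT1 met compounds tested at multiple concentrations, and fluorescence was normalized to background.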

[2] = system: Zika virus NS2B-NS3 protease (unlinked); experiment: Optimization of GU AMC qHTS for Zika virus inhibitors: Unlinked NS2B-NS3 protease assay (AID 1347151); note: series mostly up to about 52 µM; nearly all actives have a fitted effect of over 80% in size
Procedure, shortened: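 Percent inhibition is derived from the 15-min change in AMC fluorescence, normalized against no-inhibitor and no-enzyme controls, then fitted to a 4-parameter Hill curve. Aprotinin was the intraplate control.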

[3] = system: Zika virus NS2B-NS3 protease; experiment: Primary screen GU AMC qHTS for Zika virus inhibitors (AID 1347154); note: nearly all actives have a fitted effect of over 70% in size; note: potency is the fitted concentration of half-maximal effect
Procedure, shortened: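 Unlinked Zika NS2B hydrophilic domain/NS3 protease domain noncovalent complex (25 nM final) in 10 mM Tris-HCl pH 8.0, 0.01% Tween 20, with AMC peptide substrate. Fluorescence (ex 340, em 450 nm) change over 15 min, room temperature; percent inhibition fitted to 4-parameter Hill equation.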

[4] = qHTS of pediatric cancer cell lines to identify multiple opportunities for drug repurposing: Confirmatory screen for Saos-2 cells (AID 1347127); note: nearly all actives have a fitted effect of over 60% in size; note: potency is the fitted concentration of half-maximal effect
Procedure, shortened: (§1)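 Cells (500-1,000/well) in growth media were settled 5 h at 37 degrees C, then given compounds for 48 h. Viability was read as CellTiter-Glo luminescence. Primary runs used MIPE at 11 points (0.78 nM-46 µM) and NPC at 8 points (0.59 nM-46 µM); follow-ups used 11 points.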

[5] = qHTS of pediatric cancer cell lines to identify multiple opportunities for drug repurposing: Confirmatory screen for SK-N-SH cells (AID 1347129);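 note: cells exposed to compound for 48 h before viability read; nearly all actives have a fitted effect of over 60% in size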; note: potency is the fitted concentration of half-maximal effect
Procedure, shortened: as §1

Furin (Homo sapiens) = Furin (Homo sapiens) (UniProt P09958); experiment: Furin counterscreen qHTS for Zika virus inhibitors (AID 1347149); note: potency is the fitted concentration of half-maximal effect; nearly all actives have a fitted effect of over 70% in size
Sequence of Furin (Homo sapiens) (P09958 whole entry, looked up): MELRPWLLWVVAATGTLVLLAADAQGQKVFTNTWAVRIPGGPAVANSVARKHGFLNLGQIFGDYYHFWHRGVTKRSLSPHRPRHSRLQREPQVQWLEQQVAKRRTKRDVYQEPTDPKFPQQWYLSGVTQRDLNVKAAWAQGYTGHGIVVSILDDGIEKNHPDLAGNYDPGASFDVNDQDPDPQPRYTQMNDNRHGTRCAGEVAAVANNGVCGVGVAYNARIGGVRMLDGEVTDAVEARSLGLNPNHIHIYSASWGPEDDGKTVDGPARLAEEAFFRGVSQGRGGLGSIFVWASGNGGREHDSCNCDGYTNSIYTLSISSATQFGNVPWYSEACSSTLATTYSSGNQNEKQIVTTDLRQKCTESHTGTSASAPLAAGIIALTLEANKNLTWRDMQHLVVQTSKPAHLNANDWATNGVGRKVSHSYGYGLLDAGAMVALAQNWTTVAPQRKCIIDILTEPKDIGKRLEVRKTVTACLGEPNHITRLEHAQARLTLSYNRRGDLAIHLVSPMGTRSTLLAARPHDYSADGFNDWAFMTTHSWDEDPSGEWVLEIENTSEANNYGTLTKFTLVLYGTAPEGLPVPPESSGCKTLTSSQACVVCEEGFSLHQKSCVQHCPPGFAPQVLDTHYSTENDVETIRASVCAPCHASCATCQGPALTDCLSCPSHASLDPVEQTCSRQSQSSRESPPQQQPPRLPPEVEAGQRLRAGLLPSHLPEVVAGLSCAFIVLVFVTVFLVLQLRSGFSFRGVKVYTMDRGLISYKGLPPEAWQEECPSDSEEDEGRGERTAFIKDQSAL
Procedure, shortened: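 Counterscreen measures cleavage of 2 microM BOC-RVRR-AMC, below its ~15 microM Km, by 5 nM full-length human furin at pH 7.0 after a 15-min compound preincubation. Inhibition derives from the 15-min fluorescence increase at 37C.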

[6] = qHTS of pediatric cancer cell lines to identify multiple opportunities for drug repurposing: Confirmatory screen for Rh30 cells (AID 1347126); note: nearly all actives have a fitted effect of over 55% in size; note: potency is the fitted concentration of half-maximal effect
Procedure, shortened: as §1

[7] = qHTS of pediatric cancer cell lines to identify multiple opportunities for drug repurposing: Confirmatory screen for Rh18 cells (AID 1347125); note: potency is the fitted concentration of half-maximal effect; nearly all actives have a fitted effect of over 55% in size
Procedure, shortened: as §1

With `NC(N)=Nc1nc(CSCC/C(N)=N/S(N)(=O)=O)cs1` the Potency [1] was “inactive” and the Potency [2] was “inactive”.

For `CN(C)CCC(c1ccccc1)c1ccccn1` (stereo unspecified), the Potency [1] was “inactive”, the Potency [2] was “inactive” and the Potency [3] was “inactive”.

With `CC(C)(C)c1ccc(C(O)CCCN2CCC(C(O)(c3ccccc3)c3ccccc3)CC2)cc1` (stereo unspecified) the Potency [1] was “inactive”, the Potency [2] was “inactive” and the Potency [3] was “inactive”.

For `CC[C@]1(O)C[C@@H]2CN(CCc3c([nH]c4ccccc34)[C@@](C(=O)OC)(c3cc4c(cc3OC)N(C)[C@H]3[C@@](O)(C(=O)OC)[C@H](OC(C)=O)[C@]5(CC)C=CCN6CC[C@]43[C@@H]65)C2)C1`, the Potency [4] was 657 nM (active) and 1.17 µM (active), the Potency [5] was 0.148 µM (active) and the Potency [3] was “inactive”.

For `CCCCC1C(=O)N(c2ccccc2)N(c2ccccc2)C1=O`, the Potency [1] was “inactive” and the Potency [2] was “inactive”.

With `CC(C)NCC(O)COc1cccc2[nH]ccc12` (stereo unspecified) the Potency [1] was “inactive”, the Potency [2] was “inactive” and the Potency [3] was “inactive”.

With `CC[C@@H]1C=C(C)C[C@H](C)C[C@H](OC)[C@H]2O[C@@](O)(C(=O)C(=O)N3CCCC[C@@H]3C(=O)O[C@H](C(C)=C[C@@H]3CC[C@H](Cl)[C@H](OC)C3)[C@H](C)[C@@H](O)CC1=O)[C@H](C)C[C@H]2OC` the Potency [5] was “inactive” and the Potency [3] was “inactive”.

With `CCN(CC)CCOC(=O)c1ccc(N)cc1` the Potency [1] was “inactive”, the Potency [2] was “inactive” and the Potency [3] was “inactive”.

With `Cc1cc(OCCCc2c(C(=O)O)n(Cc3cccnc3)c3c(-c4c(COc5ccc(N6CCN([S+](C)(=O)[O-])CC6)cc5)nn(C)c4C)cccc23)cc(C)c1Cl` the Potency [5] was “inactive”, the Potency (Furin (Homo sapiens)) was 21.5 µM (active) and the Potency [3] was 21.5 µM (active).

With `CO[C@H]1C(=O)[C@]2(C)[C@@H](OC)C[C@H]3OC[C@@]3(OC(C)=O)[C@H]2[C@H](OC(=O)c2ccccc2)[C@]2(O)C[C@H](OC(=O)[C@H](O)[C@@H](NC(=O)OC(C)(C)C)c3ccccc3)C(C)=C1C2(C)C` the Potency [6] was “inactive” and the Potency [4] was 0.0147 µM (active).

With `COc1cc2nc(-c3ccc(N4CCN(C)CC4)cc3)nc(NCCN3CCOCC3)c2cc1OC` the Potency [7] was 0.293 µM (active) and the Potency [5] was 4.69 µM (active).

With `O=c1[nH]cnc2c1ncn2[C@H]1CC[C@@H](CO)O1` the Potency [6] was “inactive”, the Potency [4] was “inactive” and the Potency [5] was “inactive”. For the same molecule, the Potency [3] was “inactive”.

With `O=C(O)c1ccc(-c2cc3cccnc3c(-c3ccc4nonc4c3)n2)cc1` the Potency [4] was 5.22 µM (active), the Potency [5] was “inactive” and the Potency [3] was “inactive”.

With `O=C1NC(=O)C(c2ccccc2)(c2ccccc2)N1` the Potency [1] was “inactive” and the Potency [2] was “inactive”.

For `CC(=O)c1ccc(S(=O)(=O)NC(=O)NC2CCCCC2)cc1`, the Potency [1] was “inactive”, the Potency [2] was “inactive” and the Potency [3] was “inactive”.

With `CC1(C)CCC2=C(O1)c1ccccc1C(=O)C2=O` the Potency [6] was 20.8 µM (active), the Potency [4] was 10.4 µM (active) and the Potency [3] was “inactive”.

In the case of `COC(=O)[C@@H]1[C@H]2C[C@H]3c4[nH]c5ccccc5c4CCN3C[C@@H]2CC[C@@H]1O`, the Potency [1] is reported as 79.4 µM (active), the Potency [2] is reported as “inactive” and the Potency [3] is reported as “inactive”.

For `Cc1[nH]c(C=C2C(=O)Nc3ccc(S(=O)(=O)Cc4c(Cl)cccc4Cl)cc32)c(C)c1C(=O)N1CCC[C@H]1CN1CCCC1`, the Potency [7] was 26.1 µM (active), the Potency [5] was 23.5 µM (active) and the Potency [3] was “inactive”.

For `CCCNC(=O)NS(=O)(=O)c1ccc(Cl)cc1`, the Potency [1] was “inactive”, the Potency [2] was “inactive” and the Potency [3] was “inactive”.

For `CC(=O)O[C@]1(C(C)=O)CC[C@H]2[C@@H]3C=C(Cl)C4=CC(=O)[C@@H]5C[C@@H]5[C@]4(C)[C@H]3CC[C@@]21C`, the Potency [1] was “inactive”, the Potency [2] was “inactive” and the Potency [3] was “inactive”.

For `CC1=C(/C=C/C(C)=C/C=C/C(C)=C/C(=O)Nc2ccc(O)cc2)C(C)(C)CCC1`, the Potency [1] was “inactive”.
